Measured values reported in PubChem BioAssay (NCI).
The panel holds about 79,000 compounds, 15% with a hit somewhere; the sample as a whole holds those more often. Activity calls are given as the source filed them. Rule as the data show it: active = growth inhibition above about 70%; inactive = the rest.

Columns and labels:
[1] = NCI Yeast Anticancer Drug Screen. Data for the rad52 strain (AID 147);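 also: 0% = growth of vehicle-treated control cultures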; conditions: S. cerevisiae rad52 mutant growth inhibition, hits give high values
Summary of the method: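 Vehicle-treated cultures served as the reference for growth inhibition of compound-exposed yeast bearing a DNA repair mutation.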

[2] = NCI Yeast Anticancer Drug Screen. Data for the wt1 strain (AID 149);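 also: 0% = growth of vehicle-treated wt1 cultures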; conditions: S. cerevisiae wt1 strain (SPY 50644) growth inhibition, hits give high values
Summary of the method: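 Measured: growth of wt1 yeast under compound versus vehicle treatment, reported as inhibition.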

[3] = NCI Yeast Anticancer Drug Screen. Data for the rad50EPP+ strain (AID 151);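 also: 0% = growth of vehicle-treated control cultures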; conditions: S. cerevisiae rad50 mutant strain, hits give high values
Summary of the method: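 In this screen, rad50EPP+ yeast were exposed to compounds. Growth inhibition was scored against vehicle-treated controls.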

[4] = NCI Yeast Anticancer Drug Screen. Data for the mgt1 strain (AID 153); conditions: S. cerevisiae mgt1 mutant growth inhibition, hits give high values
Summary of the method: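 mgt1 strain exposed; growth vs vehicle control recorded as inhibition.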

[5] = NCI Yeast Anticancer Drug Screen. Data for the rad50 strain (AID 155);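 also: 0% = growth of vehicle-only cultures of the same strain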; conditions: S. cerevisiae rad50 strain growth inhibition, hits give high values
Summary of the method: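 Growth of the mutant yeast was measured after compound exposure and referenced to vehicle-treated cultures.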

[6] = NCI Yeast Anticancer Drug Screen. Data for the mec2-1 strain (AID 157); conditions: S. cerevisiae mec2-1 strain, hits give high values
Summary of the method: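 Vehicle-treated cultures served as reference for growth inhibition of compound-exposed mec2-1 yeast.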

[7] = NCI Yeast Anticancer Drug Screen. Data for the rad14 strain (AID 159);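 also: 0% = growth of vehicle-treated control cultures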; conditions: S. cerevisiae rad14 strain growth inhibition, hits give high values
Summary of the method: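 Here, inhibition of yeast growth was measured after compound exposure, using a strain with a genetic defect in DNA damage repair and vehicle-treated cultures as the reference.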

[8] = NCI Yeast Anticancer Drug Screen. Data for the sgs1 mgt1 strain (AID 161);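 also: 0% = growth of cultures given vehicle only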; conditions: S. cerevisiae sgs1 mgt1 strain, hits give high values
Summary of the method: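 Test agents were incubated with a DNA-repair-mutant yeast strain. Growth was then read and compared against vehicle-treated controls.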

[9] = NCI Yeast Anticancer Drug Screen. Data for the CLN2oe strain (AID 163);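 also: 0% = growth of vehicle-only control cultures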; conditions: S. cerevisiae CLN2oe strain, hits give high values
Summary of the method: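 Inhibition relative to vehicle-treated yeast is reported. Cells: strain with genetic alteration in cell-cycle control, grown with compound.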

[10] = NCI Yeast Anticancer Drug Screen. Data for the cln2 rad14 strain (AID 165);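 also: 0% = growth equal to vehicle treated cultures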; conditions: S. cerevisiae cln2 rad14 strain, hits give high values
Summary of the method: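 Each compound was tested on cln2 rad14 yeast. Inhibition of growth was calculated against vehicle-exposed controls.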

[11] = NCI Yeast Anticancer Drug Screen. Data for the bub3 strain (AID 167); conditions: S. cerevisiae bub3 mutant strain, hits give high values
Summary of the method: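 Whole-cell yeast assay. The mutant strain was incubated with compounds, and growth inhibition was determined by comparison with vehicle-treated cells.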

[12] = NCI Yeast Anticancer Drug Screen. Data for the wt2 strain (AID 169);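 also: 0% = growth of vehicle-treated yeast cultures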; conditions: S. cerevisiae wt2 strain growth inhibition, hits give high values
Summary of the method: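 Inhibition of yeast growth was determined after compound treatment, normalised to controls receiving only vehicle.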

[13] = NCI Yeast Anticancer Drug Screen. Data for the mlh1 strain (AID 171);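 also: 0% = growth of vehicle-treated control cultures of the same strain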; conditions: S. cerevisiae mlh1 strain growth inhibition, hits give high values
Summary of the method: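 Vehicle-normalised growth inhibition of a repair- or checkpoint-altered yeast strain following compound treatment.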

[14] = NCI Yeast Anticancer Drug Screen. Data for the sgs1 strain (AID 173);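 also: 0% = growth of vehicle-only control cultures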; conditions: S. cerevisiae sgs1 mutant, hits give high values
Summary of the method: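 Screen format: yeast with repair or checkpoint alterations, compound exposure, growth read relative to vehicle.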

[15] = NCI Yeast Anticancer Drug Screen. Data for the mlh1 rad18 strain (AID 175); conditions: S. cerevisiae mlh1 rad18 strain growth inhibition, hits give high values
Summary of the method: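 Vehicle-treated cultures served as the reference for growth inhibition in a yeast strain carrying DNA damage repair alterations exposed to each compound.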

[16] = NCI Yeast Anticancer Drug Screen. Data for the rad18 strain (AID 177); conditions: S. cerevisiae rad18 mutant growth inhibition, hits give high values
Summary of the method: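 Test articles were incubated with altered yeast defective in DNA damage repair. Results are given as inhibition of growth versus vehicle.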

[17] = at 5.0 µM (retest, dose inferred, filed as 0.5)
[18] = at 50.0 µM (retest, dose inferred, filed as 5.0)

Measured: growth inhibition

CC(C)OC(=O)NNc1c(Cl)cc(Cl)cc1Cl
active: [3]; at 33.0 µM 74% | [3]; at 100.0 µM 79% | [11]; at 33.0 µM 76% | [11]; [18] 82% | [11]; at 50.0 µM 93.2% | [11]; at 100.0 µM 81%
inactive: [1]; at 1.2 µM -2% | [1]; at 3.7 µM -2% | [1]; at 11.0 µM 2% | [1]; at 33.0 µM 6% | [1]; at 100.0 µM 5% | [2]; at 1.2 µM -2% | [2]; at 3.7 µM -3% | [2]; at 11.0 µM -4% | [2]; at 33.0 µM -3% | [2]; at 100.0 µM -5% | [3]; at 1.2 µM 10% | [3]; at 3.7 µM 31% | [3]; at 11.0 µM 49% | [4]; at 1.2 µM -2% | [4]; at 3.7 µM -2% | [4]; at 11.0 µM 2% | [4]; at 33.0 µM 8% | [4]; at 100.0 µM 5% | [5]; at 1.2 µM -2% | [5]; at 3.7 µM 7% | [5]; [17] 18% | [5]; at 11.0 µM 18% | [5]; at 33.0 µM 16% | [5]; [18] 28% | [5]; at 50.0 µM 2.75% | [5]; at 100.0 µM 13% | [6]; at 1.2 µM -3% | [6]; at 3.7 µM -3% | [6]; [17] 0% | [6]; at 11.0 µM 0% | [6]; at 33.0 µM 1% | [6]; [18] 10% | [6]; at 50.0 µM 3.15% | [6]; at 100.0 µM 0% | [7]; at 1.2 µM -4% | [7]; at 3.7 µM -2% | [7]; at 11.0 µM 2% | [7]; at 33.0 µM 7% | [7]; at 100.0 µM 7% | [8]; [17] 4% | [8]; [18] 24% | [8]; at 50.0 µM 15.2% | [9]; at 1.2 µM 1% | [9]; at 3.7 µM 5% | [9]; at 11.0 µM 14% | [9]; at 33.0 µM 19% | [9]; at 100.0 µM 18% | [10]; [17] 14% | [10]; [18] 21% | [10]; at 50.0 µM 12.3% | [11]; at 1.2 µM 26% | [11]; at 3.7 µM 38% | [11]; [17] 36% | [11]; at 11.0 µM 58% | [12]; at 1.2 µM 2% | [12]; at 3.7 µM 3% | [12]; at 11.0 µM 2% | [12]; at 33.0 µM 9% | [12]; at 100.0 µM 17% | [13]; at 1.2 µM -2% | [13]; at 3.7 µM -1% | [13]; at 11.0 µM 4% | [13]; at 33.0 µM 8% | [13]; at 100.0 µM 8% | [14]; at 1.2 µM -3% | [14]; at 3.7 µM -2% | [14]; at 11.0 µM 0% | [14]; at 33.0 µM 8% | [14]; at 100.0 µM 9% | [15]; [17] 10% | [15]; [18] 38% | [15]; at 50.0 µM 24.9% | [16]; at 1.2 µM 0% | [16]; at 3.7 µM 15% | [16]; at 11.0 µM 33% | [16]; at 33.0 µM 40% | [16]; at 100.0 µM 27%

CC(C)[Si]1(C(C)C)OCC2OC(n3cnc4c(N)ncnc43)C(N)C2O[Si](C(C)C)(C(C)C)O1 (stereo unspecified)
inactive: [1]; at 1.2 µM 3% | [1]; at 3.7 µM 9% | [1]; at 11.0 µM 32% | [2]; at 1.2 µM 5% | [2]; at 3.7 µM 11% | [2]; at 11.0 µM 34% | [3]; at 1.2 µM 10% | [3]; at 3.7 µM 20% | [3]; at 11.0 µM 15% | [3]; at 33.0 µM 24% | [4]; at 1.2 µM 19% | [4]; at 3.7 µM 16% | [4]; at 11.0 µM 20% | [5]; at 1.2 µM 7% | [5]; at 3.7 µM 10% | [5]; [17] 38% | [5]; at 11.0 µM 41% | [6]; at 1.2 µM 19% | [6]; at 3.7 µM -5% | [6]; [17] 14% | [6]; at 11.0 µM 14% | [7]; at 1.2 µM -1% | [7]; at 3.7 µM 1% | [7]; at 11.0 µM 13% | [8]; [17] 7% | [9]; at 1.2 µM 14% | [9]; at 3.7 µM 2% | [9]; at 11.0 µM 5% | [10]; [17] 18% | [11]; at 1.2 µM -3% | [11]; at 3.7 µM -10% | [11]; [17] -26% | [11]; at 11.0 µM 9% | [12]; at 1.2 µM -50% | [12]; at 3.7 µM -34% | [13]; at 1.2 µM 3% | [13]; at 3.7 µM 14% | [13]; at 11.0 µM 32% | [14]; at 1.2 µM 6% | [14]; at 3.7 µM 5% | [14]; at 11.0 µM 19% | [15]; [17] 47% | [16]; at 1.2 µM -8% | [16]; at 3.7 µM 2% | [16]; at 11.0 µM 22%
active: [1]; at 33.0 µM 98% | [1]; at 100.0 µM 98% | [2]; at 33.0 µM 98% | [2]; at 100.0 µM 98% | [3]; at 100.0 µM 89% | [4]; at 33.0 µM 98% | [4]; at 100.0 µM 98% | [5]; at 33.0 µM 98% | [5]; [18] 98% | [5]; at 50.0 µM 89.8% | [5]; at 100.0 µM 98% | [6]; at 33.0 µM 98% | [6]; [18] 99% | [6]; at 50.0 µM 90.4% | [6]; at 100.0 µM 98% | [7]; at 33.0 µM 98% | [7]; at 100.0 µM 98% | [8]; [18] 99% | [8]; at 50.0 µM 88.8% | [9]; at 33.0 µM 97% | [9]; at 100.0 µM 98% | [10]; [18] 99% | [10]; at 50.0 µM 89.3% | [11]; at 33.0 µM 97% | [11]; [18] 99% | [11]; at 50.0 µM 86.5% | [11]; at 100.0 µM 98% | [12]; at 11.0 µM 93% | [12]; at 33.0 µM 98% | [12]; at 100.0 µM 97% | [13]; at 33.0 µM 97% | [13]; at 100.0 µM 98% | [14]; at 33.0 µM 97% | [14]; at 100.0 µM 98% | [15]; [18] 99% | [15]; at 50.0 µM 87.4% | [16]; at 33.0 µM 97% | [16]; at 100.0 µM 97%
